The panel holds about 83,000 compounds, 20% with a hit somewhere; the sample as a whole holds those more often.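 Values shown are percent growth following 48 h exposure of cells in 96-well plates to a single concentration of compound; below 10 was considered active.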 Active and inactive are the calls of the source.
Key:
Assay in all cases: NCI-60 one-dose screen, 48 h (100 = growth as untreated, 0 = no growth, -100 = all killed)
[1] = system: HT29 colon; conditions: 10 µM unless noted
[2] = system: SNB-75 CNS; conditions: 10 µM
[3] = system: SNB-19 CNS; conditions: 10 µM unless noted
[4] = system: U251 CNS; conditions: 10 µM unless noted
[5] = system: PC-3 prostate; conditions: 10 µM unless noted
[6] = system: SK-MEL-5 melanoma; conditions: 10 µM unless noted
[7] = system: UACC-62 melanoma; conditions: 10 µM unless noted
[8] = system: LOX IMVI melanoma; conditions: 10 µM unless noted
[9] = system: SK-MEL-28 melanoma; conditions: 10 µM unless noted
[10] = system: SK-MEL-2 melanoma; conditions: 10 µM unless noted
[11] = system: SN12C renal; conditions: 10 µM unless noted
[12] = system: UO-31 renal; conditions: 10 µM unless noted
[13] = system: TK-10 renal; conditions: 10 µM unless noted
[14] = system: ACHN renal; conditions: 10 µM unless noted
[15] = system: CAKI-1 renal; conditions: 10 µM unless noted
[16] = system: A498 renal; conditions: 10 µM unless noted
[17] = system: CCRF-CEM leukemia; conditions: 10 µM unless noted
[18] = system: MOLT-4 leukemia; conditions: 10 µM unless noted
[19] = system: EKVX NSCLC; conditions: 10 µM unless noted
[20] = system: HCT-15 colon; conditions: 10 µM unless noted

Measured: growth

O=C1C2(c3ccccc3)C(c3ccccc3)=C(c3ccccc3)C1(c1ccccc1)C1CC=CC12 (stereo not drawn)
inactive: [1] 81.8% | [2] 83.4% | [3] 85.5% | [4] 89.4% | [5] 48.8% | [6] 85.8% | [7] 78.3% | [8] 85% | [9] 108% | [10] 82.6% | [11] 86.1% | [12] 61.6% | [13] 118% | [14] 86.7% | [15] 52.6% | [16] 89.2% | [17] 84.2% | [18] 84.4%

CC(C)(C)Nc1c(-c2cccs2)nc2ncccn12
inactive: [1] 103% | [3] 95.9% | [4] 104% | [5] 95% | [6] 93.8% | [7] 95.8% | [8] 98.5% | [9] 113% | [10] 100% | [19] 104% | [11] 94.9% | [12] 86.9% | [13] 101% | [14] 107% | [15] 89.9% | [16] 80.1% | [17] 89.9% | [18] 86.2%

Cc1cccc(/C=N/Nc2cc(C)c3cccc(C)c3n2)n1
inactive: [1] 84.9% | [2] 119% | [3] 92.7% | [5] 51.6% | [6] 66.2% | [7] 87.1% | [8] 102% | [9] 94.8% | [11] 94.6% | [12] 76.5% | [13] 111% | [14] 92.1% | [15] 98.3% | [16] 97.7% | [17] 74% | [18] 67.9%

Clc1ccc(-c2nc3ccccc3s2)cc1Cl
inactive: [1] 97.2% | [3] 93.6% | [4] 86.9% | [5] 89% | [6] 89.8% | [7] 88.2% | [8] 88.4% | [9] 106% | [10] 94.8% | [19] 85.3% | [11] 92.3% | [12] 72.3% | [13] 81.5% | [14] 93.3% | [15] 83.9% | [16] 77%

COc1cccc(-c2nc3sccn3c2-c2ccnc(NCCCNS(=O)(=O)c3ccc(C(F)(F)F)cc3)c2)c1
active: [6] 5.99%
inactive: [1] 47.2% | [3] 69.4% | [4] 55.1% | [5] 29.1% | [7] 43% | [8] 55.3% | [9] 72.4% | [10] 65.7% | [19] 46% | [11] 47.9% | [12] 29.7% | [13] 85.5% | [14] 56% | [15] 40.3% | [16] 43% | [17] 40.4% | [18] 26.4%

CC1(C)C(=O)/C(=C\c2ccc(C(F)(F)F)cc2)C[C@]2(C)[C@H]3CC[C@@H]4[C@H]5[C@H](C(=O)/C=C/c6ccc(C(F)(F)F)cc6)CC[C@]5(CO)CC[C@@]4(C)[C@]3(C)CC[C@@H]12
inactive: [1] 104% | [2] 83.7% | [3] 92.6% | [4] 92.8% | [5] 84% | [6] 94.1% | [7] 84.3% | [9] 110% | [11] 91.8% | [12] 66.6% | [13] 126% | [14] 91.9% | [15] 56.2% | [16] 93.7% | [17] 90.5% | [18] 82.5%

O=C1Nc2ccc(Cl)cc2C12Nc1cc(Cl)ccc1S2 (stereo not drawn)
inactive: [20] 87% | [3] 94.8% | [4] 85.8% | [5] 51.8% | [6] 70.9% | [8] 77.9% | [9] 110% | [19] 73.3% | [11] 90.1% | [12] 57.4% | [13] 111% | [14] 104% | [15] 112% | [16] 118% | [17] 97.3% | [18] 38.3%

Cc1nn(-c2ccc(Cl)cc2)c2ncnc(N/N=C/c3cccc([N+](=O)[O-])c3)c12
inactive: [1] 90.7% | [2] 99.2% | [3] 96.4% | [4] 82.3% | [5] 39% | [6] 105% | [7] 109% | [8] 93.4% | [9] 105% | [10] 99% | [19] 84% | [11] 101% | [12] 72.3% | [13] 93.3% | [14] 108% | [15] 76.4% | [16] 85.5% | [17] 20.5% | [18] 15.4%

Cn1c2ccc(Br)cc2c2c3c(c4c5ccccc5[nH]c4c21)C(=O)N(O)C3=O
active: [1] -76.4% | [2] -86.9% | [3] -35.8% | [4] -71% | [5] -43.9% | [6] -97.8% | [7] -72.3% | [8] -80.9% | [9] -79.3% | [10] -74.4% | [11] -71.9% | [12] -95.4% | [13] -72.2% | [14] -66.3% | [15] -76.6% | [16] -43.7% | [17] -16% | [18] -28%

COC(=O)c1cc(=O)nc(N/N=C/c2ccco2)s1
inactive: [1] 106% | [2] 96.2% | [3] 105% | [4] 104% | [5] 95.7% | [6] 99.6% | [7] 106% | [8] 101% | [9] 104% | [10] 117% | [11] 102% | [12] 87.5% | [13] 118% | [14] 104% | [15] 105% | [16] 99.5% | [17] 95.6% | [18] 94.9%

Clc1ccccc1-c1nc2ccccc2[nH]1
inactive: [1] 103% | [2] 84.1% | [3] 90% | [5] 94.4% | [6] 102% | [7] 98.2% | [9] 113% | [10] 116% | [19] 90.3% | [11] 116% | [12] 95.1% | [13] 121% | [15] 77.5% | [16] 110% | [17] 91% | [18] 110%

c1cc2[nH]ncc2cc1-c1nc2ccc3[nH]ncc3c2c2c1CCC2
inactive: [1] 37.9% | [2] 34.9% | [3] 69.5% | [4] 43.6% | [5] 54.5% | [6] 56.6% | [7] 15.4% | [8] 40.4% | [10] 19% | [11] 63.9% | [12] 38% | [13] 30.8% | [14] 23.8% | [15] 23.3% | [17] 30.2% | [18] 20.9%
active: [16] -3.31%

c1cc(C2=N[C@@H]3c4ccccc4C[C@@H]3O2)nc(C2=N[C@@H]3c4ccccc4C[C@@H]3O2)c1
inactive: [1] 105% | [3] 97.7% | [4] 101% | [5] 98.3% | [6] 102% | [7] 102% | [8] 97% | [9] 108% | [10] 103% | [19] 89.4% | [11] 97% | [12] 94.6% | [13] 101% | [14] 102% | [16] 102% | [17] 102% | [18] 106%
